65 molecules from PubChem BioAssay AID1347417 (National Center for Advancing Translational Sciences (NCATS), 2020) can be followed below.

The structures appear in SMILES notation. About 5,300 (4.4%) of roughly 120,000 compounds were called active. Entries that show only a call come without a potency. Not shown: some 22% with an inconclusive outcome. Calls come from the whole dose curve; as a rule, active = well fitted inhibition curve with a large enough effect; inconclusive = small, poorly fitted or top-dose-only effect; inactive = no such curve, though single readings can be large or run the other way. For the sample, actives were picked, then their nearest neighbours and some compounds at random.
Potency is the fitted concentration of half-maximal effect.

The nature of this test: qHTS Primary assay for Inhibitors of Plasmodium falciparum Dd2 growth in vitro. Note: nearly all actives have a fitted effect of over 65% in size. Particulars: P. falciparum Dd2 growth, SYBR Green, 72 h; series mostly up to 28.9 µM. The essentials:
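Readout: SYBR Green fluorescence, 485 nm excitation, 535 nm emission, after ~16 h lysis at 37C. Before that, Dd2-infected red cells (2.5% hematocrit) grew 72 h with compound, 29 uM top final concentration.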
(In general: qHTS replaces the single test concentration by a dilution series.)
As to `COc1cccc(NC(=O)N(Cc2cn(C)c3ccccc23)C2CCCCCC2)c1`, the Potency was 6.31 µM (active).

`CCc1ccc(NC(=O)N2CCCC(Cn3cnc4cccnc43)C2)cc1` (stereo not given): the Potency entry was “inactive”.

Consider `Cc1cccc(-n2nc(-c3c(C)nc4scc(CC(=O)NCc5ccco5)n4c3=O)cc2C)c1C`, for which the Potency entry is “inactive”.

`Cc1nn(-c2ccccc2)c(C)c1CC(=O)NC1CCCc2c1[nH]c1ccccc21` (stereo not given): the Potency entry is “inactive”.

Take `COc1ccc(OC)c(-c2noc(N3CCN(c4cc(Cl)ccc4C)CC3)n2)c1`: the Potency was 8.91 µM (active).

As to `COc1ccc(N2CCN(C(=O)c3ccc4c(Cl)c5c(nc4c3)CCCC5)CC2)cc1`, the Potency result is “inactive”.

Turning to `COc1cccc(-c2ccnc3nc(-c4ccccc4OC)nn23)c1`, the Potency entry was “inactive”.

With `Cc1ccc(-c2cc(N3CCCN(C(=O)COc4ccccc4)CC3)n[nH]2)cc1C`, the Potency entry was “inactive”.

Take `COc1ccc(-c2cc([C@H]3CN4CC[C@H]3C[C@@H]4CNS(=O)(=O)Cc3ccccc3)n(C)n2)cc1OC`: the Potency was 11.2 µM (active).

For the molecule `CCOC(=O)c1c(NC(=O)c2cc(-c3ccc(Cl)cc3)on2)sc2c1CCCC2`, the Potency entry is “inactive”.

On to `COc1ccc(C2Cn3nnc(-c4noc(-c5ccccc5)n4)c3CO2)cc1` (stereo not given), for which the Potency result was “inactive”.

For `CCN(CC)C(=O)C(NC(=O)c1ccc(OC)cc1)C1CCN(C(=O)c2ccc(F)cc2)CC1` (stereo not given), the Potency result is “inactive”.

For `O=C(NCCC1CCN(C(=O)Nc2cccc(F)c2)CC1)c1ccco1`, the Potency result was “inactive”.

For the molecule `CCOc1cc(=O)n2c(c1C(=O)Nc1ccc(F)cc1F)CCCC2`, the Potency result was “inactive”.

As to `COc1cccc(NC(=O)Cn2c(=O)cc(C)c3c(C)nn(-c4cccc(F)c4)c32)c1`, the Potency entry is “inactive”.

In the case of `COc1ccc(-c2cn3c(n2)sc2cc(C(=O)Nc4ccc(F)cc4)ccc23)cc1`, the Potency entry is “inactive”.

Take `COc1ccc(-c2cn3c(n2)sc2cc(C(=O)Nc4ccccc4F)ccc23)cc1`: the Potency entry was “inactive”.

As to `COc1ccccc1C(=O)N1CCCN(CCc2ccccc2)c2ccccc21`, the Potency was 11.2 µM (active).

For `O=C(C1CCCC1)N1CCCC(c2noc(COc3ccccc3)n2)C1` (stereo not given), the Potency is 8.91 µM (active).

In the case of `O[C@@H]1C[C@@H](c2nc(Cc3ccc(F)cc3Cl)no2)N(Cc2ncc[nH]2)C1`, the Potency result was “inactive”.

As for `O=C(NCCn1ccn2nc(-c3ccc(F)cc3)cc2c1=O)c1ccco1`, the Potency entry is “inactive”.

Consider `Cc1oc(-c2cccc(Oc3ccccc3)c2)nc1CN1CCOC(CCN)C1` (stereo not given), for which the Potency is 7.08 µM (active).

With `CCOC(=O)C1=CN(CC(=O)Nc2cccc(C(C)C)c2)S(=O)(=O)N=C1C`, the Potency entry is “inactive”.

Regarding `Cc1ccccc1CNC(=O)c1ccc2c(c1)N(C)C1CCCCN1C2=O` (stereo not given), the Potency was 4.47 µM (active).

`O=C(Cc1cccc(F)c1)NC1CCN(c2cc(C(F)(F)F)ncn2)CC1`: the Potency result was “inactive”.

With `COc1ccc(Cn2ccnc2SCC(=O)Nc2ccc3c(c2)OCO3)cc1`, the Potency result is “inactive”.

Consider `COc1ccc(-c2cc([C@H]3CN4CC[C@H]3C[C@@H]4CNC(=O)C3CC3)n(C)n2)cc1OC`, for which the Potency entry is “inactive”.

With `COc1cc(-c2ccnc3nc(C4CC4)nn23)cc(OC)c1OC`, the Potency entry is “inactive”.

Regarding `O=C(N[C@H]1CCOC[C@H]1C1CCOCC1)c1cccc2nccnc12`, the Potency entry is “inactive”.

As for `CCN(CC)CCNC(=O)Cn1ncc2c3ccccc3n(Cc3ccccc3C)c2c1=O`, the Potency is 10 µM (active).

On to `CC(C)c1nc(C2Cc3ccccc3N2S(=O)(=O)c2cn(C)cn2)no1` (stereo not given), for which the Potency entry was “inactive”.

As for `CCOC(=O)c1ccc(NC(=O)CCS(=O)(=O)c2ccc3c(c2)oc(=O)n3C)cc1`, the Potency result is “inactive”.

`CCOC(=O)C1CCN(c2nc3c(S(=O)(=O)c4ccc(CC)cc4)nnn3c3ccc(Cl)cc23)CC1`: the Potency result is “inactive”.

For `O=C(c1ccc(F)cc1)N1CCCC(c2nn(-c3cccc(Cl)c3)c(=O)[nH]2)C1` (stereo not given), the Potency entry was “inactive”.

Take `Cc1ccccc1CN1CCc2ncc(C(=O)NCCOc3ccccc3)n2CC1`: the activity, negative = inhibition is 10.2% [at 44.1 µM] (inactive).

As for `CCn1cc(-c2ccccc2)cc1C(=O)NCc1ccccn1`, the Potency result was “inactive”.

On to `COc1cccc(-c2nc(CS(=O)(=O)CC(=O)N3CCN(c4cc(C)ccc4C)CC3)c(C)o2)c1`, for which the Potency result was “inactive”.

As to `O=C(c1ccsc1)N1CCCn2cc(-c3ccc4c(c3)OCO4)nc21`, the Potency entry is “inactive”.

As to `COc1ccc(-c2nc(Cn3c(=O)cc(C)c4c(C)nn(-c5ccccc5)c43)c(C)o2)cc1OC`, the Potency result was “inactive”.

Turning to `CCCCN(C)CCNC(=O)C1CCCN(S(=O)(=O)c2cccc3nsnc23)C1` (stereo not given), the Potency is 5.01 µM (active).

Turning to `CCC(C)NC(=O)Cc1csc2nc(C)c(-c3cc(C)n(-c4ccc(C(C)C)cc4)n3)c(=O)n12` (stereo not given), the Potency result was “inactive”.

For `Cc1cccc(Nc2cc(C)nc(-n3nc(C)cc3C)n2)c1`, the Potency was 5.62 µM (active).

`CCOc1ccc(C(=O)N2CCN(c3cc(-c4cccs4)[nH]n3)CC2)cc1`: the Potency result was “inactive”.

For `CC(C)Cn1c(-c2ccc(S(=O)(=O)N3CCOCC3)cc2)csc1=Nc1cc(Cl)ccc1Cl`, the Potency was 10 µM (active).

Take `O=C(Cc1cccs1)NC1CCCN(c2cc(-c3ccccc3)[nH]n2)C1` (stereo not given): the Potency result is “inactive”.

For `CCCCC(CC)CNC(=O)C1CCN(S(=O)(=O)c2cccc3nsnc23)CC1` (stereo not given), the Potency entry is “inactive”.

With `COCC(=O)N(C1CCOCC1)C1CCN(S(=O)(=O)c2ccccc2C)CC1`, the Potency result was “inactive”.

Consider `O=C(NC[C@H]1C[C@@H]2CCN1C[C@@H]2CN1CCN(c2ncccn2)CC1)c1ccc(C(F)(F)F)cc1`, for which the Potency entry is “inactive”.

As to `COc1ccccc1-c1cc([C@H]2CN3CC[C@H]2C[C@@H]3CNCc2cccc(C#N)c2)n(C)n1`, the Potency entry was “inactive”.

Turning to `COc1ccccc1C(=O)Nc1ccc2c(c1)CN(Cc1ccccc1)C(=O)C(C)O2` (stereo not given), the Potency entry was “inactive”.

`CSc1ccccc1NC(=O)CCS(=O)(=O)c1nc(-c2cccs2)cc(C(F)(F)F)n1`: the Potency entry is “inactive”.

For `CC1Oc2ccc(NC(=O)c3ccc([N+](=O)[O-])cc3)cc2CN(Cc2ccccc2)C1=O` (stereo not given), the Potency result was “inactive”.

In the case of `COc1ccc(-c2ccc3c(c2)C(=O)N2CCN(C(=O)CC4(CC(=O)O)CCCC4)C[C@H]2C(=O)N3)cc1`, the Potency result is “inactive”.

For the molecule `CCOc1ccccc1N(CC)C(=O)c1cc2ccc3cccnc3c2[nH]1`, the Potency was 12.6 µM (active).

For `c1ccc2c(c1)CNC1(CCN(Cc3cccc4ccccc34)CC1)CO2`, the Potency is 2 µM (active).

Consider `O=C(NC1CCNC1)C1CCN(c2nc(-c3ccccc3)nc3c2CCC3)CC1` (stereo not given), for which the Potency is 7.08 µM (active).

With `CC(C)c1nc2nccc(-c3ccc4c(c3)OCCCO4)n2n1`, the Potency entry is “inactive”.

In the case of `O=C(NC1CC(=O)N(CCc2cccc(Cl)c2)C1)c1ccsc1` (stereo not given), the Potency result is “inactive”.

For the molecule `COc1ccc(CCNC(=O)c2ccc3c(c2)sc2nc(-c4ccc(C)cc4)cn23)cc1OC`, the Potency entry is “inactive”.

In the case of `COc1cc(C(=O)N2CCC(Cc3nc(-c4ccccc4)no3)CC2)cc(OC)c1OC`, the Potency result is “inactive”.

Take `COC(=O)c1cc2occc2n1Cc1nc(-c2ccccc2C)oc1C`: the Potency entry is “inactive”.

In the case of `COc1cccc(CC(=O)N2CCC(c3nc(CCOc4ccc(F)cc4)no3)C2)c1` (stereo not given), the Potency entry was “inactive”.

With `Cn1cnc(S(=O)(=O)N2[C@H]3CC[C@@H]2c2cnc(-c4ccc(F)cc4)nc2C3)c1`, the Potency result was “inactive”.

Consider `COc1cc2c(cc1Oc1cccc(N(C)C)c1)NC(=O)C21CCN(Cc2ccccn2)CC1`, for which the Potency result was “inactive”.

In the case of `Cc1ccc(-c2nnc(Nc3cccc(Br)c3)c3ccccc23)cc1S(=O)(=O)NCC1CCCO1` (stereo not given), the Potency was 11.2 µM (active).
